# Data from PubChem BioAssay AID2551 (National Center for Advancing Translational Sciences (NCATS), 2010).
# About 17,000 (5.5%) of roughly 310,000 compounds were called active. Not shown: some 11% with an inconclusive outcome. What follows is part of a selection rich in actives, with near analogues and random picks from the rest. Entries that show only a call come without a potency. A number with no mark means an inactive call. Calls come from the whole dose curve; as a rule, active = well fitted inhibition curve with a large enough effect; inconclusive = small, poorly fitted or top-dose-only effect, or effect the other way; inactive = no such curve, though single readings can be large or run the other way.
# Target: Nuclear receptor ROR-gamma (Mus musculus) (UniProt P51450)
# Assay: qHTS for inhibitors of ROR gamma transcriptional activity; note: nearly all actives have a fitted effect of over 60% in size
# Conditions: Drosophila S2 Gal4-RORgamma UAS-luciferase reporter, 20 h; series mostly up to 53.6 µM
# Outline: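 Read-out: Photinus luciferase luminescence; inhibitors lower reporter signal. Insect Schneider cells with Gal4-ROR gamma fusion under metallothionein promoter, UAS reporter; 700 uM final copper sulfate induction, 20 hr, ambient temperature.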
# Potency is the fitted concentration of half-maximal effect.
# Nuclear receptor ROR-gamma (Mus musculus), sequence (P51450 whole entry, looked up): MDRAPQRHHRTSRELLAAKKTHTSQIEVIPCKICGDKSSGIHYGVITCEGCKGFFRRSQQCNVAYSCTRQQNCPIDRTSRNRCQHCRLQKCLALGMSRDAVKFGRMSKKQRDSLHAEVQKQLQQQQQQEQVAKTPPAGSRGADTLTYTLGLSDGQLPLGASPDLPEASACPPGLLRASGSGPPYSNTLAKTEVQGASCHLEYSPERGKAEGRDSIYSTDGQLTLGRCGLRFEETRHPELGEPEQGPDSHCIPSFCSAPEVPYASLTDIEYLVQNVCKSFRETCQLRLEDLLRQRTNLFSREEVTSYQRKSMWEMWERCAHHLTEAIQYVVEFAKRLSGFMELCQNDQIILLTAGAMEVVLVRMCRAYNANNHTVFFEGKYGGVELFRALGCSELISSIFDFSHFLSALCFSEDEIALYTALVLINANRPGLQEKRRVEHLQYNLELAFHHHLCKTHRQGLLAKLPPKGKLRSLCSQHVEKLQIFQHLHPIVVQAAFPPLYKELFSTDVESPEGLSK
Structure (SMILES),Potency,"activity change, negative = inhibition"
Cc1cc(C)n(-c2c(F)c(F)c(COC(=O)c3ccccc3)c(F)c2F)n1,inactive,–
CC(=O)NC(Cc1c[nH]c2ccccc12)C(=O)NCCc1ccccc1 (stereo unspecified),–,6.43% [at 1.91 µM]
Cc1cc2[nH]ncc2cc1NC(=S)NC(=O)c1ccccc1,inactive,–
Cc1cccn2c(=O)c(/C=C(\C#N)C(N)=O)c(N3CCCCCC3)nc12,inactive,–
COc1cccc(NC(=O)N2CCCC2C(=O)NC2CCCCC2)c1 (stereo unspecified),inactive,–
O=S(=O)(c1ccc(Br)cc1)c1nc(-c2ccccc2)oc1N1CCOCC1,inactive,–
CCc1ccc(OCC(=O)N(Cc2ccccc2)C2CCS(=O)(=O)C2)cc1 (stereo unspecified),inactive,–
CCCNC(=O)COc1coc(CN2CCN(Cc3ccccc3)CC2)cc1=O,inactive,–
CCOC(=O)c1c(NC(=O)/C=C/c2ccco2)sc(C)c1C,inactive,–
Cc1nnc(N/N=C/C2CC=CCC2)[nH]c1=O (stereo unspecified),11.2 µM (active),–
CCCCc1cc(=O)oc2c(C)c(OCC(=O)N3CCC(C(N)=O)CC3)ccc12,inactive,–
CC1=CC(C)(C)N(C(=O)CSc2nccn2C)c2cc(C)ccc21,11.2 µM (active),–
CCOc1ccc(C(C(=O)NC2CCCC2)N(C(=O)c2snc(C(N)=O)c2N)C2CCCC2)cc1 (stereo unspecified),inactive,–
O=C(NCc1ccncc1)C1CCCN(S(=O)(=O)c2ccc(Br)cc2)C1 (stereo unspecified),inactive,–
COCCCNC(=S)NC(=O)c1ccccc1,12.6 µM (active),–
CC1(C)C2CC=C(/C=N/NC(=O)c3ccc(Cl)cc3)C1C2 (stereo unspecified),12.6 µM (active),–
Clc1ccc(-c2nnc(-c3ccccc3)nc2N2CCSCC2)cc1,inactive,–
CCn1c(=O)c(=O)[nH]c2c(=O)oc3ccc(S(=O)(=O)Nc4ccc(OC)cc4)cc3c21,inactive,–
O=C(Nc1ccc(N2CCCC2=O)cc1)c1cncc(Br)c1,inactive,–
COc1cccc(/C=N/NC(=O)c2cccc([N+](=O)[O-])c2)c1OS(=O)(=O)c1ccc(C)cc1,inactive,–
CC(C)OCCCNC(=O)CN1C(=O)/C(=C/c2ccccc2F)Oc2ccccc21,inactive,–
COc1ccc(C/C(N)=N/OC(=O)c2ccco2)cc1OC,inactive,–
COC(=O)c1cn(-c2ccccc2)nc1-c1cccnc1,inactive,–
COc1cc(/C=N/O)ccc1OCc1ccc([N+](=O)[O-])cc1,inactive,–
FC(F)(F)c1cccc(N/N=C/c2ccccc2)c1,inactive,–
CCC(=O)NCCc1nc2ccccc2n1CC,inactive,–

Structure (SMILES),Potency,"activity change, negative = inhibition"
CC(C)[C@H](NC(=O)N1CC(=O)Nc2ccccc21)C(=O)N[C@@H](Cc1c[nH]c2ccccc12)C(=O)O,inactive,–
O=C(/C=C/c1ccc(Cl)cc1Cl)c1cccnc1,2.82 µM (active),–
CCN(CC)C(=O)N(CC)Cc1ccccc1,inactive,–
CCC(C)N(C)C1CCN(C(=S)Nc2ccc(OC)cc2)CC1 (stereo unspecified),inactive,–
CCOC(=O)N1CCC(N2Cc3cccc(C(=O)Nc4c(C)cccc4CC)c3C2=O)CC1,inactive,–
O=C(CSCc1ccccc1)Nc1ccccc1,inactive,–
COc1ccc(OC)c(CCNC(=O)c2nn(C)c3c2CS(=O)(=O)c2ccccc2-3)c1,inactive,–
C=CCc1c(C)nc2cc(-c3ccccc3)[nH]n2c1=O,inactive,–
O=C1C(=O)N(CC2COc3ccccc3O2)c2ccccc21 (stereo unspecified),inactive,–
CCN(CC(=O)NCCCN1CCOCC1)S(=O)(=O)c1cc(Cl)ccc1Cl,inactive,–
CCN1C(=NCC(C)C)N[C@@H](CCc2ccccc2)[C@H](C(=O)NCC(C)C)[C@H]1C,inactive,–
Cc1c(C(C)(C)O)[nH]c2ccc(C#N)cc12,inactive,–
CCc1[nH]nc(C(=O)N2CCCC(CO)(Cc3ccc(F)cc3F)C2)c1C (stereo unspecified),inactive,–
CC1CN/C(=C\C(=O)c2ccc(Br)cc2)C(=O)N1 (stereo unspecified),12.6 µM (active),–
CCn1c(=S)[nH]c2sc3c(c2c1=O)CCCCC3,0.447 µM (active),–
CC1(C)OC2CC3C4CCC5=CC(=O)CCC5(C)C4(F)C(O)CC3(C)[C@]2(C(=O)CCl)O1 (stereo partly specified),10 µM (active),–
CC1(C)Cc2ccccc2/C(=C/C(=O)c2ccccc2)N1,inactive,–
O=C(CCn1ccc([N+](=O)[O-])n1)Nc1nccs1,inactive,–
C=CCNC(=S)N/N=C/c1ccc(C)s1,inactive,–
CCOc1ccc(-c2nc(N)ncc2-c2ccccc2OC)c(O)c1,inactive,–
O=C(NCCOc1cccnc1)c1ccc(OC2CCN(Cc3ccccn3)CC2)cc1,inactive,–
O=C(O)CCC(=O)NCc1ccc2[nH]c3c(c2c1)CCCC3,inactive,–
CCOc1cc(/C=N/n2cnnc2)c(Br)cc1O,7.08 µM (active),–
CCOc1ccc(N/C=C/C(=O)c2cc(OC)c(OC)c(OC)c2)cc1,inactive,–
COC(=O)C1=C(C)N(C)C(=S)NC1c1cc(OC)ccc1OC (stereo unspecified),15.8 µM (active),–
